Consider six compounds from PubChem BioAssay.

Assay [1] has as its system Noggin (protein binding on small-molecule microarray). Put plainly: Noggin binders on small-molecule microarray, primary screen, biochemical, 635/667 nm fluorescence (AID 1095).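 Further: score merges 667 nm feature fluorescence with signal to noise over triplicate slides.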 Conditions: 635 nm fluorescence, higher = more signal.
Assay [2] deals with Neurogenic locus notch homolog protein 3 (Homo sapiens) (UniProt Q9UM47). Put plainly: NOTCH3 binders on small-molecule microarray, primary screen, biochemical, 635/667 nm fluorescence (AID 1096). Conditions: NOTCH3 binding, 635 nm fluorescence, higher = more signal.
Sequence of Neurogenic locus notch homolog protein 3 (Homo sapiens) (Q9UM47 whole entry, looked up): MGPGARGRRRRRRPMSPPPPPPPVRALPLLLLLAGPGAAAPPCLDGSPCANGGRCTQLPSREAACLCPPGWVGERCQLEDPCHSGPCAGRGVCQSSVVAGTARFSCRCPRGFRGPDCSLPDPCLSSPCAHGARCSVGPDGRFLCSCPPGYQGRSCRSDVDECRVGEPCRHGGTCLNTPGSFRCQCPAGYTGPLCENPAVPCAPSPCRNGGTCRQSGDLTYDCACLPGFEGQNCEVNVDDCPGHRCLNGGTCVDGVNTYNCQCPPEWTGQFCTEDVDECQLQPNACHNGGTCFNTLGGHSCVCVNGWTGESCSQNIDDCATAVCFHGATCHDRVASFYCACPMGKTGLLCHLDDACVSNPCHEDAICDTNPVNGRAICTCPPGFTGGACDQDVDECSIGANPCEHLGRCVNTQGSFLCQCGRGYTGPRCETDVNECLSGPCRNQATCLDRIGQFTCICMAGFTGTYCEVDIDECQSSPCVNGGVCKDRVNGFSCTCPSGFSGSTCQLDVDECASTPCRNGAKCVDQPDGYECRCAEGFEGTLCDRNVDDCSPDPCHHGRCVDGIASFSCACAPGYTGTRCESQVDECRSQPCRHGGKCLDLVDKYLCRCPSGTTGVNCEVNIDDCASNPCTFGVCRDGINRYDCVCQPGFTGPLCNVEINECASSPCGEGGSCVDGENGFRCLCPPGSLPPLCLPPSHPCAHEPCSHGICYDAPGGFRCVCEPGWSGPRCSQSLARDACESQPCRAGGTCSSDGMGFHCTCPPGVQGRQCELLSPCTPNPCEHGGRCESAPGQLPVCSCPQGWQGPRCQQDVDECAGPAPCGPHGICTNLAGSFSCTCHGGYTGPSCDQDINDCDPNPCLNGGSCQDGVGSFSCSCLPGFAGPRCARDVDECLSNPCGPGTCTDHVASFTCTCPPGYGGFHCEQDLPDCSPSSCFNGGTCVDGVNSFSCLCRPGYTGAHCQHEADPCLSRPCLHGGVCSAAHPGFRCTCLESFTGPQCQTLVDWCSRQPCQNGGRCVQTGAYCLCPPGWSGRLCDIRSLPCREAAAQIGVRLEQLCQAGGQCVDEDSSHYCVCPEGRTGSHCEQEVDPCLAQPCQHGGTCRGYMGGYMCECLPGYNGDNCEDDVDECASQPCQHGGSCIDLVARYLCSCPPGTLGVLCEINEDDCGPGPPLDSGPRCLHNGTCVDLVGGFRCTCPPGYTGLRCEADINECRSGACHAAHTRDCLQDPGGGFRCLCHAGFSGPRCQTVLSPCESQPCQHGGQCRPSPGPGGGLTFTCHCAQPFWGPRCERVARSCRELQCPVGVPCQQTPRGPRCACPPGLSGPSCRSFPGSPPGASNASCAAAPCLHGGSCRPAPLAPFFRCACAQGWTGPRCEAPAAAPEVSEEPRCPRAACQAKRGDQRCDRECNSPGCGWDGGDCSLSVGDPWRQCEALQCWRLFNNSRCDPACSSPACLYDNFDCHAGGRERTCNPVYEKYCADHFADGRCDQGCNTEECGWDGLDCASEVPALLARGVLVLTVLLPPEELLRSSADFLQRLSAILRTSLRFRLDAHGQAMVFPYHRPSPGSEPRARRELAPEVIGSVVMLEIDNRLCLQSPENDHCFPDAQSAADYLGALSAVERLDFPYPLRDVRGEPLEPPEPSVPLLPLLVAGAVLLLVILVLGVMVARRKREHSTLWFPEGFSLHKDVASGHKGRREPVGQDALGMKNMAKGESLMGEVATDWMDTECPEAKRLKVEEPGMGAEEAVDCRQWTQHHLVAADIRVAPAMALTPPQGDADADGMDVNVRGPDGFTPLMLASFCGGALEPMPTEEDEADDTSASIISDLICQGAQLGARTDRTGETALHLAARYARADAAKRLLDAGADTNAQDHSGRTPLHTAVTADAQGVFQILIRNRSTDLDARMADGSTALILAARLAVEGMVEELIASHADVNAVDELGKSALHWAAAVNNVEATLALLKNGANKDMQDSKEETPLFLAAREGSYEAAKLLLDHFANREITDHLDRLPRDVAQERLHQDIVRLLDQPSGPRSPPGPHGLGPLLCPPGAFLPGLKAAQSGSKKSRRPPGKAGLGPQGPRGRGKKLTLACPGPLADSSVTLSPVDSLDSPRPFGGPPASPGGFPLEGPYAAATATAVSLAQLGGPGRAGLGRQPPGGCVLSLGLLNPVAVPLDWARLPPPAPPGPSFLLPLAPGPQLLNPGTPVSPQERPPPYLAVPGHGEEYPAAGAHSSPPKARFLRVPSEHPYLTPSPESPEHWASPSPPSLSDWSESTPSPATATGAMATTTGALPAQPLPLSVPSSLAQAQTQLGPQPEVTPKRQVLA
Assay [3] is described as follows: small-molecule microarray binders of probe aEGFR, primary screen, biochemical, biotinylated probe, 635/667 nm fluorescence (AID 1097).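 Further: probe is a biotinylated anti-EGFR antibody binding compounds printed on slides; score combines fluorescence near 667 nm and signal to noise of each spot.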 Conditions: higher = more signal.
The test system of assay [4] is Plasmodium falciparum Sir2 (PF13_0152, Sir2A). Put plainly: pfSir2 binders on small-molecule microarrays, primary screen, biochemical, small-molecule microarray, 635 nm fluorescence (AID 1098).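 Further: score merges spot fluorescence intensity with its signal-to-noise ratio.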 Conditions: small-molecule microarray binding, fluorescence 635 nm; higher = more signal.
Assay [5] is described as follows: small-molecule microarray binders of probe aDKK1, primary screen, biochemical, biotinylated probe, 635/667 nm fluorescence (AID 1099).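 Further: score merges 667nm spot fluorescence with signal to noise across triplicate slides.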 Conditions: higher = more signal.
Assay [6] is described as follows: small-molecule microarray binders of probe aCHRDL2, primary screen, biochemical, biotinylated probe, 635/667 nm fluorescence (AID 1100). Conditions: higher = more signal.
The nature of assay [7]: splicing luciferase reporter signal modulators, primary screen, spliceosome inhibition project, cell-based, HEK293, splice +/- reporter (AID 1101).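 Further: HEK293 cells carrying a splicing-competent luciferase reporter gene; test concentration not given here.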 Conditions: luminescence, 24 h, higher = more signal, called active from +8 up or from −8 down.
Assay [8] has as its target Fibroblast growth factor 10 (Homo sapiens) (UniProt O15520). The assay is described as follows: FGF10 binders on small-molecule microarrays, primary screen, biochemical, small-molecule microarray, 635 nm fluorescence (AID 1102). Conditions: FGF10 binding, fluorescence 635 nm, higher = more signal.
For assay [9], the system named is glycogen synthase kinase-3 (GSK3A per assay name; protocol says GSK3B). Put plainly: GSK3 binders on small-molecule microarrays, primary screen, biochemical, small-molecule microarray, 635 nm fluorescence, GSK3A (AID 1103). Further: the record names both GSK3A and GSK3B. Conditions: small-molecule microarray binding, fluorescence 635 nm; higher = more signal.
Assay [10] deals with Epidermal growth factor receptor (Homo sapiens) (UniProt P00533). The assay is described as follows: EGFR binders on small-molecule microarrays, primary screen, biochemical, small-molecule microarray, 635 nm fluorescence (AID 1104).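 Further: score merges 667 nm emission intensity with spot signal to noise over triplicate slides.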 Conditions: EGFR binding, higher = more signal.
Sequence of Epidermal growth factor receptor (Homo sapiens) (P00533 whole entry, looked up): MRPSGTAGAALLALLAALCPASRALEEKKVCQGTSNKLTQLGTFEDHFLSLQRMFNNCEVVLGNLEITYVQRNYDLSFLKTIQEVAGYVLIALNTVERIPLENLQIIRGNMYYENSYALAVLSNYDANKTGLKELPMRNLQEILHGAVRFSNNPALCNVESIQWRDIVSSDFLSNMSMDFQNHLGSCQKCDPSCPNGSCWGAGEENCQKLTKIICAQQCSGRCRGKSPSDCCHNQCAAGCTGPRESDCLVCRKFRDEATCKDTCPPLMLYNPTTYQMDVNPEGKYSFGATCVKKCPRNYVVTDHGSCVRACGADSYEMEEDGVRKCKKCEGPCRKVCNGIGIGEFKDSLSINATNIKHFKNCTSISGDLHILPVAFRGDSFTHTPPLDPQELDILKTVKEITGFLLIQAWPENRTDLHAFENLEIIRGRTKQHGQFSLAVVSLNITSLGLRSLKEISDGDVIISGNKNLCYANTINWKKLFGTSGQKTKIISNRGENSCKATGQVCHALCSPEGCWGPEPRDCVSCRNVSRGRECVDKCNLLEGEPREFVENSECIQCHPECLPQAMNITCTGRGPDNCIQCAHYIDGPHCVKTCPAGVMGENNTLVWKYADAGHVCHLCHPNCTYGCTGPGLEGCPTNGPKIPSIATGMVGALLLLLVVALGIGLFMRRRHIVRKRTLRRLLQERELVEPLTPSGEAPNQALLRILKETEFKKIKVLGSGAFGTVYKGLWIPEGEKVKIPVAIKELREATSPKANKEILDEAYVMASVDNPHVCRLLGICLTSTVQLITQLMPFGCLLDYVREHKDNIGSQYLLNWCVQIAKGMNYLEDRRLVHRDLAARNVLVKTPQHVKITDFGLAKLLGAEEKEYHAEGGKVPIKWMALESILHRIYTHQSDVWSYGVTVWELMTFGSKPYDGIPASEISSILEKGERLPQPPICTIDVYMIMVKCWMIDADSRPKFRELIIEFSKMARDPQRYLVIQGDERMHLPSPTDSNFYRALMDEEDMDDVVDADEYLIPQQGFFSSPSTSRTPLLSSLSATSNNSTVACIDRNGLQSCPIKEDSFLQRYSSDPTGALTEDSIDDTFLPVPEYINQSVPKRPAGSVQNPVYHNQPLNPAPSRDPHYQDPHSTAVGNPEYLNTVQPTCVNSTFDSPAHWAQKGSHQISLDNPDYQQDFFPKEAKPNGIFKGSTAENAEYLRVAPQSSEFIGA
For assay [11], the target named is Follistatin-related protein 3 (Homo sapiens) (UniProt O95633). Put plainly: FSTL3 binders on small-molecule microarrays, primary screen, biochemical, small-molecule microarray, 635 nm fluorescence (AID 1105).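 Further: score merges emission near 667 nm and signal to noise per printed spot across three slides.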 Conditions: FSTL3 binding, higher = more signal.
Sequence of Follistatin-related protein 3 (Homo sapiens) (O95633 whole entry, looked up): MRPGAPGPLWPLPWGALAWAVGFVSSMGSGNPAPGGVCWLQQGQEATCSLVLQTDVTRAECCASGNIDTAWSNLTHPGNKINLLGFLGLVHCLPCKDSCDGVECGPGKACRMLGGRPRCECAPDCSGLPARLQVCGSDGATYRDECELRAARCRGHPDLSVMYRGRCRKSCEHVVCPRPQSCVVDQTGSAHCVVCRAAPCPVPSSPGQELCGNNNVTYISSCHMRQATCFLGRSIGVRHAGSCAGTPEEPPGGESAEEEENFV
Assay [12] has as its target Dickkopf-related protein 1 (Homo sapiens) (UniProt O94907). The assay is described as follows: DKK1 binders on small-molecule microarrays, primary screen, biochemical, small-molecule microarray, 635 nm fluorescence scan (AID 1106).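 Further: score merges emission near 667 nm with signal to noise over three replicate slides.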 Conditions: DKK1 binding, higher = more signal.
Assay [13] relates to Inhibin beta A chain (activin A). Put plainly: INHBA (activin A) binders on microarrays, primary screen, biochemical, small-molecule microarray, 635 nm fluorescence scan (AID 1107).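 Further: mouse activin A protein probed at 4.33 µg/mL on printed slides; score merges bound-protein fluorescence near 667 nm with spot signal-to-noise.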 Conditions: small-molecule microarray binding, higher = more signal.
Assay [14] relates to Human papillomavirus type 1a protein E7 (residues 44-93). The assay is described as follows: HPV1a E7 fragment binders on microarrays, primary screen, biochemical, small-molecule microarray, residues 44-93, 635 nm fluorescence (AID 1108).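 Further: E7 fragment applied at 1 µg/mL in TBST for 1 h at 4 C; score combines spot fluorescence with its signal to noise ratio.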 Conditions: small-molecule microarray binding, fluorescence 635 nm; higher = more signal.
Assay [15] can be described thus: modulators of HCV replicon luciferase signal, primary screen, HCV replication inhibitor project, Huh7 cells, luciferase reporter (AID 1109).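 Further: huh7 hepatoma cells harbouring a luciferase neomycin HCV replicon reporter; luciferase luminescence as measure of HCV replicon replication; test concentration not given here.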 Conditions: 48 h, higher = more signal. For orientation: A replicon is a self-replicating genome or part of one, used to study replication in cells.
Assay [16] has as its target Left-right determination factor 2 (Homo sapiens) (UniProt O00292). The assay is described as follows: LEFTY2 binders on small-molecule microarrays, primary screen, biochemical, small-molecule microarray, 635 nm fluorescence scan (AID 1110). Conditions: LEFTY2 binding, higher = more signal.
Assay [17] concerns the target Calmodulin-1 (Homo sapiens) (UniProt P0DP23). The assay is described as follows: CALM1 binders on microarrays, EGTA buffer, profiling panel, biochemical, small-molecule microarray, Cy5-labelled CALM1 (AID 1111).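 Further: labelled calmodulin applied in Tris saline Tween buffer holding calcium plus EGTA and DTT.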 Conditions: Cy5-CALM1 binding fluorescence, higher = more signal.
Assay [18] shares this target. Put plainly: calcium-bound CALM1 binders on microarrays, profiling panel, artefact control for SMM control-protein annotation, biochemical, small-molecule microarray, Cy5-labelled CALM1, plus calcium (AID 1112).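 Further: score merges spot fluorescence with signal to noise from triplicate slides.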 Conditions: Cy5-CALM1 binding fluorescence, higher = more signal.
Assay [19] can be described thus: small-molecule microarray binders of probe aWnt5a, primary screen, biochemical, biotinylated probe, 635/667 nm fluorescence (AID 1113).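 Further: score merges 667 nm fluorescence intensity with signal-to-noise per printed feature.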 Conditions: higher = more signal.
Assay [20] in a line: small-molecule microarray binders of probe aShh, primary screen, biochemical, biotinylated probe, 635/667 nm fluorescence (AID 1114).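 Further: probe is biotin-labelled aShh protein from a stem cell growth factor screen; measures binding of labelled protein to compounds printed on the slide; score merges feature fluorescence at 667 nm with signal-to-noise.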 Conditions: higher = more signal.

Structures are written as SMILES. The source made the active and inactive calls.

Sequence of Fibroblast growth factor 10 (Homo sapiens) (O15520 whole entry, looked up): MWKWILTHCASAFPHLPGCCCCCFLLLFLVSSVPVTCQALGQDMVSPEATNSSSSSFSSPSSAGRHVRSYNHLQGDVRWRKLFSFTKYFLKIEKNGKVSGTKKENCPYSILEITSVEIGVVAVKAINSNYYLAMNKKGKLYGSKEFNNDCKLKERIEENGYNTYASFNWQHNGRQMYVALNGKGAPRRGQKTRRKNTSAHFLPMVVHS
Sequence of Left-right determination factor 2 (Homo sapiens) (O00292 whole entry, looked up): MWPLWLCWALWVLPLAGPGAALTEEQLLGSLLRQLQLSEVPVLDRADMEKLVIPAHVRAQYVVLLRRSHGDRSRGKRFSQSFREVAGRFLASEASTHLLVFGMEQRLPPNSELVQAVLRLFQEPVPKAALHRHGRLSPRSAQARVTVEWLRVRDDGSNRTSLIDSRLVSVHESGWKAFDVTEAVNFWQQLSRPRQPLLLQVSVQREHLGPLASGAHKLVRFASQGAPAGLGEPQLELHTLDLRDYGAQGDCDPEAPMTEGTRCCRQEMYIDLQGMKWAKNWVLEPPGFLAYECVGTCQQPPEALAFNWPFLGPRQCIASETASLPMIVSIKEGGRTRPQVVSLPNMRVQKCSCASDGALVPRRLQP
Sequence of Dickkopf-related protein 1 (Homo sapiens) (O94907 whole entry, looked up): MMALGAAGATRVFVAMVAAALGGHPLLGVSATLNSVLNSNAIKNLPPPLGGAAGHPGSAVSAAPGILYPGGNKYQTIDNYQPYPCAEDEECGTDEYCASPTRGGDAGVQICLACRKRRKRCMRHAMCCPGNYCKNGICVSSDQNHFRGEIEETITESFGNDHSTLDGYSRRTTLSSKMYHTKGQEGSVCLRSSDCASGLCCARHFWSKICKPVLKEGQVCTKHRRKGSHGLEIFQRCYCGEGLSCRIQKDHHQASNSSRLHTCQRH

With `CC(C)C(CO)N1C(=O)[C@@H]2C3C(=O)OCCC/C=C\[C@H]3OC23C=CCN(C(C)C)C(=O)[C@@H]13` (stereo not given in full), the composite z-score in [1] is -0.868; in assay [2], -0.134; in [3], -0.188; in assay [4], 1.86; in assay [5], -0.191; in [6], 0.481. Besides, the composite z-score is -0.547 in assay [8]; -0.875 in [9]; -1.2 in assay [10]; -0.826 in [11]; -0.868 in [12]; 0.968 in assay [13]. In addition, the composite z-score was -0.359 in [14]; -0.73 in assay [16]; -0.467 in [17]; -0.14 in [18]; -0.221 in [19]; -0.0035 in assay [20]. Besides, the z-score in assay [7] is -0.895 (inactive); in [15], -0.069.

Take `COC(=O)C(CC#Cc1ccc2c(c1)[C@]1(C(=O)N2)[C@H](C(N)=O)[C@H]2C(=O)O[C@H](c3ccccc3)[C@H](c3ccccc3)N2[C@@H]1c1ccc(O)cc1)C(=O)OC`: the composite z-score is -1.1 in assay [1]; -1.23 in [2]; -0.442 in assay [3]; 1.12 in [4]; -0.608 in assay [5]; -0.0947 in [6]. The composite z-score in assay [8] was -0.519; in [9] it was -1.15; in [10], -1.1; in assay [11], -1.28; in assay [12] it was -0.591; in assay [13] it was -1.15. The composite z-score is -1.74 in assay [14]; -1.19 in [16]; -0.351 in assay [17]; 0.221 in [18]; -0.359 in assay [19]; 0.373 in [20]. Further, the z-score is 0.0733 (inactive) in assay [7] and -0.152 in assay [15].

Consider `CC(C)C(=C=CC[C@H](O)c1ccc(OCCO)cc1)C[C@H](O)COCc1ccccc1`, for which the composite z-score is 1.51 in [1]; 0.229 in [2]; -0.166 in assay [3]; 1.12 in assay [4]; -0.0067 in assay [5]; -0.226 in assay [6]. For the same compound, the composite z-score in [8] was 0.498; in assay [9], 0.653; in assay [10] it was -0.445; in [11], 0.421; in [12], 0.141; in assay [13], 1.42. Besides, the composite z-score in assay [14] is 0.162; in assay [16] it was -0.022; in [17], 0.59; in assay [18], -0.627; in [19] it was -0.0403; in assay [20] it was 0.0469. The z-score was -0.642 (inactive) in assay [7] and -1.87 in assay [15].

In the case of `COCCCN1C(=O)[C@@]2(Cc3ccccc31)c1ccccc1C(=O)N(Cc1ccccc1Cl)[C@H]2c1ccc(CO)cc1`, the composite z-score is -1.07 in [1]; -0.435 in assay [2]; -0.0304 in [3]; -0.482 in assay [4]; 0.337 in [5]; 0.775 in [6]. Further, the composite z-score in [8] was -0.129; in assay [9], -0.542; in assay [10], -0.406; in assay [11] it was -0.397; in assay [12], -0.685; in [13], 1.04. Besides, the composite z-score was -0.199 in assay [14]; -0.222 in assay [16]; -0.217 in [17]; -0.12 in assay [18]; 0.0044 in assay [19]; -0.0066 in assay [20]. In addition, the values for the z-score in assay [7] and in assay [15] were -0.471 (inactive) and -0.326, respectively.

On to `C=CCC(OC(C)=O)[C@@H]1[C@@H](N(Cc2cccc3ccccc23)C(=O)Cc2ccc(OC)cc2)c2cc(OCCCO)ccc2N1C(=O)Cc1ccc(OC)cc1` (stereo not given in full), for which the composite z-score is -0.318 in [1]; -0.89 in assay [2]; -0.166 in assay [3]; -0.247 in [4]; 0.199 in [5]; 0.373 in assay [6]. The composite z-score in [8] was -0.0161; in assay [9], -0.45; in [10] it was 0.015; in assay [11] it was -0.134; in assay [12], 0.0484; in assay [13], 1.21. Besides, the composite z-score is -0.05 in assay [14]; 0.119 in assay [16]; -0.294 in assay [17]; 0.14 in [18]; -0.014 in [19]; -0.153 in [20]. Further, the z-score is -0.768 (inactive) in assay [7] and 0.217 in assay [15].

With `COCCOC(=O)N1C(=O)[C@@]2(c3cc(C#CC4(O)CCCCCC4)ccc31)[C@H](c1ccc(O)cc1)N1[C@H](c3ccccc3)[C@H](c3ccccc3)OC(=O)[C@H]1[C@@H]2C(N)=O`, the composite z-score in assay [1] was 0.0282; in assay [2] it was 0.928; in assay [3] it was -0.0924; in [4] it was 0.98; in assay [5], 0.106; in assay [6] it was 0.375. Also, the composite z-score was 0.744 in assay [8]; 0.0417 in assay [9]; 0.0818 in assay [10]; 0.585 in assay [11]; 0.577 in [12]; 0.311 in [13]. Also, the composite z-score in [14] is 1.06; in assay [16], -0.0539; in assay [17] it was 2.23; in assay [18], 0.0903; in [19], 0.0719; in [20], -0.223. In addition, the z-score is -0.652 (inactive) in assay [7] and -0.0511 in assay [15].
